Assay results: PubChem BioAssay AID1508602 (The Scripps Research Institute Molecular Screening Center, 2020)
The whole screen tested about 650,000 compounds, of which about 6,800 (1%) were called active. The sample as a whole holds a higher share of actives than the screen did. Values without a mark were called inactive. Cut-off read from the data, not from the text of the source: active = activation above about 4.9%; inactive = the rest.

target: G-protein coupled receptor 151 (Homo sapiens) (UniProt Q8TDV0); experiment: activators of human GPR151, primary screen, cell-based, PathHunter beta-arrestin, luminescence (AID 1508602); settings: PathHunter beta-arrestin GPR151 cells, at 11.2 µM, active compounds read high;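 note: 0% = median of compound wells and 100% = cells with positive control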
Sequence (Q8TDV0 whole entry, looked up): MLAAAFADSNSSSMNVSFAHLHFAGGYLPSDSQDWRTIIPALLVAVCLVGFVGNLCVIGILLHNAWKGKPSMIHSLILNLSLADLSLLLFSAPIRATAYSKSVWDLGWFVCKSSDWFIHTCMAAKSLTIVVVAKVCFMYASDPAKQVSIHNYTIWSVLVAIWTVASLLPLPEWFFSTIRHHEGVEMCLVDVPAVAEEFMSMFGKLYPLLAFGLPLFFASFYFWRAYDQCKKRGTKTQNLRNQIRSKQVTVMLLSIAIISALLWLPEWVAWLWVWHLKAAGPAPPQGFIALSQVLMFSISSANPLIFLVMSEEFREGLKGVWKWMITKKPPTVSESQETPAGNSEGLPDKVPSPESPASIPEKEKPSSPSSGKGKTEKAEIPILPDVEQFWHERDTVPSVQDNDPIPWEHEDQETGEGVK

How did the activation turn out when `C=CCN(c1ccc(C(=O)Nc2ccc(Br)c(Cl)c2)cc1)S(C)(=O)=O` was run?
Its activation is 0.888%.

How did the activation turn out when `COc1ccc(C2(C)NC(=O)N(CC(=O)NCCc3ccccc3)C2=O)cc1` (configuration not stated) was run?
The activation was -0.0334%.

Which activation does the source give for `c1ccc(Nc2nccc(Nc3ccc(N4CCOCC4)cc3)n2)cc1` here?
The activation was 2.16%.

`CCC(C(=O)N1CCN(C)CC1)n1c(C)c2cnn(-c3ccccc3)c(=O)c2c1C` (configuration not stated) was tested. Which activation did it give?
The activation was -1.42%.

`CC(C)C[C@@H]1NC(=O)[C@H]2CN(Cc3ccccc3Cl)CCN2C1=O` was tested. Which activation did it give?
The activation was 1.34%.

With `COc1ccc(NC(=O)CSc2nc(=O)n(CCCN(C)C)c3c2CCC3)cc1OC` as the compound, how does the activation read?
The activation was -0.304%.

How did the activation turn out when `CCOc1ccc(/C=C2N=C(/C=C/c3cccc(Cl)c3Cl)OC\2=O)cc1` was run?
Its activation is 6.64% (active).

How did the activation turn out when `CC(C)C[C@H]1NC(=O)[C@@H]2C[C@H](NCc3cc(F)ccc3F)CN2C1=O` was run?
Its activation is -0.818%.

With `COc1ccc(-c2noc(N3CCC(C(=O)NCCCOC(C)C)CC3)n2)cc1` as the compound, how does the activation read?
The activation was 2.42%.

With `COc1ccc(OC)c(CNC(=O)c2cc3c(C)nc4ccccc4c3o2)c1` as the compound, how does the activation read?
Its activation is 0.296%.

How did the activation turn out when `CCCc1cc(=O)[nH]c2nnc(SCC(=O)Nc3cc(OC)ccc3OC)n12` was run?
The activation was -0.547%.

How did the activation turn out when `C=CCNC(=O)/C(=C/c1ccc(Cl)cc1)NC(=O)c1ccccc1` was run?
Its activation is 3.04%.

Which activation does the source give for `COc1ccc(N2CCN(c3ncnc4c3c(-c3ccccc3)cn4-c3ccc(C)cc3)CC2)cc1` here?
Its activation is -2.7%.

With `CC(C)(C)CC(C)(C)c1ccc(OCC(=O)NNC(=O)c2ccccc2Cl)cc1` as the compound, how does the activation read?
Its activation is -0.581%.

How did the activation turn out when `NC(=O)c1ccc(Nc2nccn3c(-c4cccc(F)c4)cnc23)cc1` was run?
The activation was -0.391%.

For `CCC[C@@H]1NC(=O)[C@@H]2C[C@H](NCc3nc(-c4ccc(F)cc4)cs3)CN2C1=O`, which activation is on record?
The activation was 5.66% (active).

`COc1cc(CN(C(=O)c2cncs2)C2CCCC2)cc(OC)c1OCC1CCCO1` (configuration not stated) was tested. Which activation did it give?
The activation was -1.02%.

`COc1ccc(OC)c(NC(=O)CSc2nnc3[nH]c(=O)c(C)c(C)n23)c1` was tested. Which activation did it give?
Its activation is 5.91% (active).

How did the activation turn out when `O=C1CCC(CCNCCOc2ccccc2)N1CCc1ccccc1` (configuration not stated) was run?
The activation was 8.35% (active).

Which activation does the source give for `CS(=O)(=O)N(CC(=O)Nc1ccc(F)cc1F)c1cccc([N+](=O)[O-])c1` here?
Its activation is -0.142%.

`O=C(Cc1coc2ccc3ccccc3c12)NC1CCN(Cc2ccccc2)CC1` was tested. Which activation did it give?
Its activation is 1.58%.

How did the activation turn out when `COc1ccc(C(=O)COC(=O)C(Cc2ccccc2)NC(=O)c2ccco2)cc1` (configuration not stated) was run?
Its activation is 6.4% (active).

Which activation does the source give for `COc1ccc(/C=C2\C(=O)NC(=O)N(c3ccc([N+](=O)[O-])cc3)C2=O)cc1OC` here?
The activation was -0.83%.

For `O=[N+]([O-])c1ccc(S(=O)(=O)NCCc2ccccc2)cc1`, which activation is on record?
The activation was 0.345%.

`COc1cccc(OC(=O)c2ccc(F)cc2[N+](=O)[O-])c1` was tested. Which activation did it give?
The activation was -5.87%.

`C#CCN1C(=O)S/C(=C/c2cc(Cl)c(O)c(OC)c2)C1=O` was tested. Which activation did it give?
The activation was 2.53%.

For `CCCc1cc2c(=O)c(-c3ccc4c(c3)OCO4)coc2cc1O`, which activation is on record?
Its activation is 0.792%.

Which activation does the source give for `CC1=C(C(=O)Nc2cccc(F)c2)C(c2ccccn2)C2=C(CCCC2=O)N1` (configuration not stated) here?
Its activation is 4.99% (active).

For `Cc1nc(C)n(CCC(=O)N2CCN(Cc3ccccc3F)C[C@@H]2C(C)C)n1`, which activation is on record?
Its activation is -0.818%.

Which activation does the source give for `C#CCN1C(=O)C(O)(CC(=O)c2ccc(Br)cc2)c2ccccc21` (configuration not stated) here?
Its activation is 4.05%.

For `CC1(C(=O)Nc2cccc(C(F)(F)F)c2)CC2c3ccccc3C1c1ccccc12` (configuration not stated), which activation is on record?
The activation was 6.33% (active).

`Cc1ccc(C(=O)NCC(=O)OCC(=O)N(C(C)C)C(C)C)cc1C` was tested. Which activation did it give?
The activation was -0.906%.

How did the activation turn out when `O=C(c1cccc(NS(=O)(=O)c2ccc(Cl)cc2)c1)N1CCCC1` was run?
The activation was -1.72%.

With `CC(=O)c1cccc(-c2nc(NCCOc3ccccc3)c3ncn(-c4ccccc4)c3n2)c1` as the compound, how does the activation read?
The activation was 0.401%.

`COC(=O)C1(C)NC(c2ccc(C)cc2)C2C(=O)N(c3ccc(F)cc3)C(=O)C21` (configuration not stated) was tested. Which activation did it give?
Its activation is -0.111%.

With `CCOc1cc2c(cc1OCC)C(c1cc(F)c(F)c(F)c1)NCC2` (configuration not stated) as the compound, how does the activation read?
The activation was -0.242%.

For `CC(C)n1c(=O)[nH]c2c(C(N)=O)nc(-c3ccc(-c4ccccc4)cc3)nc21`, which activation is on record?
Its activation is 5.61% (active).

`Cc1ccc(NC(=O)c2cccc(N(C)C)c2)cc1NC(=O)c1ccc(O)cc1` was tested. Which activation did it give?
Its activation is 8.84% (active).

How did the activation turn out when `CNC(=O)C(=O)NCCc1ccccc1` was run?
The activation was 2.61%.

How did the activation turn out when `CCC(=O)NC(c1nnc2n1CCN(Cc1ccc3cccnc3c1)CC2)C(C)C` (configuration not stated) was run?
Its activation is 0.149%.

How did the activation turn out when `O=C(Nc1ccc2oc(-c3ccc(F)cc3)nc2c1)c1ccc([N+](=O)[O-])cc1` was run?
Its activation is 0.435%.

With `NC(=O)CN(c1ccccc1)S(=O)(=O)c1ccccc1[N+](=O)[O-]` as the compound, how does the activation read?
The activation was 0.204%.

`CC(C)c1nc2sc3c(NCCCO)ncnc3c2c2c1COC(C)(C)C2` was tested. Which activation did it give?
Its activation is 1.25%.

`O=C(N/N=C/c1cc(Cl)ccc1O)c1cc(-c2ccccc2)n[nH]1` was tested. Which activation did it give?
The activation was 5.58% (active).

Which activation does the source give for `O=C(c1cc(COc2ccc3ncccc3c2)on1)N1C[C@@H]2CCC[C@H]1C2` here?
Its activation is 0.767%.

For `CC12c3ccccc3C(c3ccccc31)C1C(=O)N(c3cccc(C(=O)O)c3)C(=O)C12` (configuration not stated), which activation is on record?
Its activation is -0.158%.

`CCN(CC)S(=O)(=O)c1cccc(C(=O)N/N=C(\C)c2ccc(C#N)cc2)c1` was tested. Which activation did it give?
The activation was -0.108%.

`O=C(Nc1ccc(F)c(Cl)c1)/C(=C/c1cccc([N+](=O)[O-])c1)NC(=O)c1cccs1` was tested. Which activation did it give?
Its activation is 0.762%.

With `CCn1c(COc2ccccc2OC)nnc1SCC(=O)NC` as the compound, how does the activation read?
The activation was 1.05%.

For `S=C(NCc1ccccc1)NCc1nc2ccccc2[nH]1`, which activation is on record?
The activation was 1.09%.

For `Cc1ccc(-c2nnc(N3CCOCC3)c3ccccc23)cc1S(=O)(=O)N1CCCCC1`, which activation is on record?
The activation was -0.605%.

`Cc1ccc(S(=O)(=O)N/N=C/c2ccc(N(C)C)c(Br)c2)cc1` was tested. Which activation did it give?
Its activation is -1.16%.

`COc1ccc(CN2CCNC(=O)C2CC(=O)N2CCCCC2)cc1OC` (configuration not stated) was tested. Which activation did it give?
Its activation is 1.79%.

How did the activation turn out when `O=C(CN(CC1CCCO1)C(=O)CNS(=O)(=O)c1ccccc1)NC1CCCCC1` (configuration not stated) was run?
Its activation is 0.636%.

How did the activation turn out when `Cc1cc(C)c(S(=O)(=O)Nc2cccc(N3CCCS3(=O)=O)c2)c(C)c1` was run?
Its activation is 0.72%.

Which activation does the source give for `CCc1cccc(CC)c1NC(=O)CCS(=O)(=O)c1ccc2c(c1)SCC(=O)N2` here?
Its activation is -0.523%.

With `Cn1c(=O)c2cc(C(=O)NCCCN3CCCCCC3)sc2c2ccccc21` as the compound, how does the activation read?
The activation was 0.856%.

Which activation does the source give for `CCc1nc2ccccc2c2nn(CC(=O)NCCc3ccc(OC)c(OC)c3)c(=O)n12` here?
Its activation is 0.488%.

With `Cc1ccc(Nc2nc(-c3ccccn3)cs2)cc1C` as the compound, how does the activation read?
The activation was 11.2% (active).

Which activation does the source give for `COc1ccc(NC(=O)C2CCCN2C(=O)Nc2ccccc2)cc1` (configuration not stated) here?
The activation was 2.01%.

With `COc1cccc(CNC(=O)Cn2c(=O)oc3ccccc32)c1` as the compound, how does the activation read?
The activation was -1.36%.

Which activation does the source give for `COc1ccccc1C1CCCN1C(=O)C1CC(Cc2ccc(F)cc2)=NO1` (configuration not stated) here?
The activation was 1.31%.

Which activation does the source give for `N=C1CCCN1CC(=O)c1ccccc1` here?
The activation was 0.114%.

`COc1ccc(COC(=O)C2=C(C)NC3=C(C(=O)CCC3)C2c2cccc([N+](=O)[O-])c2)cc1` (configuration not stated) was tested. Which activation did it give?
Its activation is -0.575%.

How did the activation turn out when `CNC(=O)CSc1nc2c(c(=O)n(C)c(=O)n2C)n1Cc1ccc(F)cc1` was run?
Its activation is 0.114%.

`COc1cccc(NC(=O)CSc2nnc(-c3ccc(NS(C)(=O)=O)cc3)o2)c1` was tested. Which activation did it give?
Its activation is 0.627%.

How did the activation turn out when `CCC(CC)C(=O)Nc1cccc(C(=O)Nc2ccccc2C(=O)NC(C)C)c1` was run?
Its activation is 0.373%.

With `O=C(CN1C(=O)CCC1=O)Nc1ccc(S(=O)(=O)N2CCOCC2)cc1` as the compound, how does the activation read?
The activation was 6.57% (active).

`CC(C)(C)c1cnnn1-c1ccc(C(=O)/C=C\c2ccco2)cc1` was tested. Which activation did it give?
The activation was 0.0135%.

For `O=C(Nc1ccccc1C(F)(F)F)c1cc(S(=O)(=O)N2CCCCCC2)ccc1F`, which activation is on record?
Its activation is 0.584%.

How did the activation turn out when `COc1cc2nc(-c3cccc(C(C)=O)c3)nc(Nc3ccc(N4CCOCC4)cc3)c2cc1OC` was run?
The activation was 5.83% (active).

Which activation does the source give for `CCN(CC)c1nc(Nc2ccccc2)nc(N2CCOCC2)n1` here?
Its activation is -0.263%.

Which activation does the source give for `COc1cccc(N2C(=O)C3CCCN3C2c2ccc(F)cc2)c1` (configuration not stated) here?
Its activation is 1.08%.

`COc1cc([N+](=O)[O-])ccc1NC(=O)C1CCCC1` was tested. Which activation did it give?
Its activation is 0.251%.

`N#Cc1ccc(N2CCN(CCCNC(=O)Nc3ccccc3)CC2)cc1` was tested. Which activation did it give?
Its activation is 5.03% (active).

For `CC(NC(=O)Cc1ccc(-c2ccccc2)cc1)c1nc(-c2cccnc2)n[nH]1` (configuration not stated), which activation is on record?
The activation was -0.113%.

Which activation does the source give for `CC1=NN(c2cccc(Cl)c2)C(=O)/C1=C/c1ccc(-c2ccc(F)cc2)o1` here?
Its activation is 1.46%.

`CC(=O)c1c(C)[nH]c(C(=O)CN2CCN(C(=O)c3ccccc3)CC2)c1C` was tested. Which activation did it give?
The activation was 0.331%.

With `COc1ccc(/C=C\C(=O)NCCc2cc3ccc(C)c(C)c3[nH]c2=O)cc1OC` as the compound, how does the activation read?
Its activation is -0.187%.

`CNC(=O)Cn1ncc2c3ccccc3n(Cc3ccccc3)c2c1=O` was tested. Which activation did it give?
The activation was 0.452%.

Which activation does the source give for `Cc1ccc(C2=NC(c3ccc(F)cc3)NC(c3cc(Cl)ccc3O)C2)cc1` (configuration not stated) here?
Its activation is 1.41%.

For `COc1cc(CO)cc(Cl)c1OCc1ccccc1`, which activation is on record?
The activation was 0.149%.

For `CC(=O)c1ccc(-c2cnc3[nH]c(=O)n(C4CCCCC4)c3n2)s1`, which activation is on record?
Its activation is -0.0776%.

With `Cc1c(C)n2c(SCC(=O)Nc3ccc4c(c3)OCO4)nnc2[nH]c1=O` as the compound, how does the activation read?
Its activation is 1.02%.

`COc1ccccc1N(CC(=O)Nc1ccc(F)c(Cl)c1)S(=O)(=O)c1ccccc1` was tested. Which activation did it give?
The activation was 2.46%.

`CCc1cc2c(=O)c(-c3ccc4c(c3)OCCCO4)coc2cc1OC` was tested. Which activation did it give?
Its activation is -0.907%.

Which activation does the source give for `COc1ccccc1N1CCN(c2ncnc3sc(C(=O)Nc4ccc5c(c4)OCCO5)c(C)c23)CC1` here?
The activation was -0.8%.

Which activation does the source give for `CC(=O)Nc1nc(C(=O)Nc2nc(-c3sc(C)nc3C)cs2)cs1` here?
Its activation is 5.72% (active).

For `O=C(Nc1ccc2oc(-c3ccccc3F)nc2c1)c1cc(I)ccc1Cl`, which activation is on record?
The activation was -1.58%.

How did the activation turn out when `COc1cccc(-c2nnc(NC(=O)CSc3ccccc3)o2)c1` was run?
The activation was 9.1% (active).

With `CCOC(=O)c1sc2nc(SCC(=O)NCc3ccccc3Cl)n(Cc3ccc(Cl)cc3)c(=O)c2c1C` as the compound, how does the activation read?
The activation was -0.0258%.

`COc1ccc(NC(=S)N2CCN(S(=O)(=O)c3ccc(F)cc3)CC2)c(OC)c1` was tested. Which activation did it give?
Its activation is 8.74% (active).
